# From PubChem BioAssay
# Several values for one entry are separate records, joined by “and”; a condition that tells them apart may be missing. Equal values may be shown once. Results filed as inconclusive are left out. For some assays here: Measured potencies and affinities stand elsewhere. Activity calls are given as the source filed them. Unless noted, no rule for the calls is given here.
# Key:
# [1] = antimalarial activity against Dd2 strain (AID 2302;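 active = growth inhibition above 50% at the single 2 µM test dose, taken to imply half-maximal potency below 2 µM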;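 also: 0% = DMSO untreated growth and 100% = chloroquine plus artemisinin killed control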); settings: P. falciparum Dd2 in RBCs, LDH growth readout, 72 h; at 2 µM; stronger effect = higher value
# [2] = human hepatoma cell viability loss – ATP luminescence, cytotoxicity control for P. falciparum antimalarial project, primary screen (AID 2303;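 active = inhibition above 50%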;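 also: 0% = DMSO wells and 100% = digitonin-killed cells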); settings: HepG2 viability, 24-48 h, at 10 µM, stronger effect = higher value
# [3] = target: L-lactate dehydrogenase (Plasmodium falciparum (isolate CDC / Honduras)) (UniProt Q27743); assay: PfLDH activity inhibition – cell lysate, 3D7 strain, counter-screen for P. falciparum growth inhibition project (AID 2304);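 also: 0% = vehicle and 100% = reference inhibitor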; settings: P. falciparum 3D7 crude extract, LDH APAD/NBT absorbance; at 2 µM; stronger effect = higher value
# [4] = inhibition of 3D7 malaria parasite growth – strain 3D7 (AID 2306);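 also: 0% = DMSO wells and 100% = chloroquine plus artemisinin control wells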; settings: P. falciparum 3D7 erythrocytic growth, LDH absorbance, 72 h; at 2 µM; stronger effect = higher value
# [5] = target: Calcium-dependent protein kinase 1 (Plasmodium falciparum (isolate 3D7)) (UniProt P62344); assay: PfCDPK1 kinase inhibitors, biochemical, TCAMS library (AID 1159585; cut-off not given, nearly all actives have IC50 up to about 0.98 µM;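 also: inhibitors leave more ATP so luminescence rises with inhibition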); settings: recombinant PfCDPK1, Kinase-Glo ATP depletion luminescence
# [6] = target: Plasmodium falciparum protein kinase 6 (PK6, PF3D7_1337100) (UniProt Q8IDW1); assay: PfPK6 kinase inhibitors, biochemical, TCAMS library (AID 1159586); settings: recombinant PfPK6, Kinase-Glo ATP depletion luminescence
# [7] = target: Protein kinase 7 (PK7), Plasmodium falciparum 3D7 (PF3D7_0213400) (UniProt Q7YTF7); assay: inhibition of Plasmodium PK7 catalytic activity – biochemical, TCAMS antimalarial set, Kinase-Glo luminescence (AID 1159587); settings: recombinant PfPK7, Kinase-Glo ATP depletion luminescence
# [8] = target: Calcium-dependent protein kinase 4 (Plasmodium falciparum (isolate 3D7)) (UniProt Q8IBS5); assay: PfCDPK4 kinase inhibitors, biochemical, TCAMS library (AID 1159588; cut-off not given, nearly all actives have IC50 up to about 0.91 µM); settings: recombinant PfCDPK4, Kinase-Glo ATP depletion luminescence
# [9] = viability loss in pontine glioma line – cell-based, SU-DIPG-XVII, MIPE5.0, CellTiter-Glo, qHTS, dose response (AID 1347060; cut-off not given, nearly all actives have AC50 up to about 26 µM;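 also: cells exposed to compound for 48 hours before viability readout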); settings: CellTiter-Glo ATP luminescence
# [10] = viability loss in pontine glioma line – cell-based, SU-DIPG-XIII, MIPE4.0, CellTiter-Glo, qHTS, dose response (AID 1347061; cut-off not given, nearly all actives have AC50 up to about 37 µM;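 also: cells exposed to compound for 48 hours before readout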); settings: CellTiter-Glo ATP luminescence
# [11] = viability loss in pontine glioma line – cell-based, JHH-DIPG-1, MIPE4.0, CellTiter-Glo, qHTS, dose response (AID 1347062; cut-off not given, nearly all actives have AC50 up to about 27 µM;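 also: cells exposed to compound for two days before readout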); settings: JHH-DIPG-1 viability, CellTiter-Glo ATP luminescence
# [12] = viability loss in pontine glioma line – cell-based, SU-DIPG-IV, MIPE4.0, CellTiter-Glo, qHTS, dose response (AID 1347063; cut-off not given, nearly all actives have AC50 up to about 30 µM;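 also: compound exposure lasted 48 hours before the viability readout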); settings: CellTiter-Glo ATP luminescence
# [13] = viability loss in pontine glioma line – cell-based, SU-DIPG-XIII, MIPE5.0, CellTiter-Glo, qHTS, dose response (AID 1347064; cut-off not given, nearly all actives have AC50 up to about 23 µM;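 also: cells exposed to compound for 48 hours before the viability read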); settings: CellTiter-Glo ATP luminescence
# [14] = viability loss in pontine glioma line – cell-based, SU-DIPG-XXV, MIPE5.0, CellTiter-Glo, qHTS, dose response (AID 1347065; cut-off not given, nearly all actives have AC50 up to about 26 µM;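 also: cells exposed to compound for 48 hours before ATP readout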); settings: CellTiter-Glo ATP luminescence
# [15] = JHH-DIPG-1 glioma cell viability, MIPE5.0 library, CellTiter-Glo luminescence, qHTS (AID 1347067; cut-off not given, nearly all actives have AC50 up to about 26 µM;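 also: cells exposed to compound for 48 hours before readout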); settings: JHH-DIPG-1 glioma viability, CellTiter-Glo ATP luminescence
# [16] = growth inhibition of DIPG cells – cell-based, MIPE5.0 library, qHTS (AID 1347068; cut-off not given, nearly all actives have IC50 up to about 30 µM;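 also: cells exposed to compound for 48 hours before viability readout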); settings: SU-DIPG-XXV viability
# [17] = viability loss with induced miR-34 in A549 – imaging, A549 dox-inducible miR-34, nuclei and caspase counts, primary screen (AID 1347080;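 active = compounds whose cell count with miR-34 switched on is under 0.7 times the count with it off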); settings: A549 miR-34 inducible, Hoechst nuclei count, 48 h
# [18] = MELAS cybrid and Rieske KO viability enhancers – cell-based, MELAS cybrids, Rieske KO mouse fibroblasts, CellTiter-Glo, primary screen (AID 1508586;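 active = mean z-score across replicates of 1.96 or higher in either the MELAS or the Rieske mutant cell line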;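 also: z relative to plate mean and SD of compound and empty wells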); settings: low glucose
# [19] = blockers of polyQ-driven CASP3 activation – cell-based (AID 1583); settings: polyglutamine-induced caspase-3 activation, cell assay; stronger effect = higher value;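 tested at 10 µM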
# [20] = yeast 75Q aggregation reduction – 75Q-TubU reporter (AID 1593); settings: Yeast 75Q polyglutamine aggregation reporter
# [21] = restoration of touch response, mutant HTT neurons – whole organism, C. elegans mechanosensory neurons, N-terminal huntingtin (AID 1599); settings: C. elegans polyQ-huntingtin mechanosensory neurons, stronger effect = higher value
# [22] = blockers of cytochrome c efflux from mitochondria – biochemical, purified mitochondria (AID 1603); settings: stronger effect = lower value;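 also: mouse liver mitochondria challenged with calcium chloride; signal normalized to the plate average as 100%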
# [23] = polyglutamine aggregate formation blockers (AID 1604); settings: polyglutamine-induced protein aggregation inhibition assay; stronger effect = higher value; tested at 2.5 µM
# [24] = glutamate transport activators, MN-1 cells, MN-1 cell line (AID 1612); settings: MN-1 motor neuron cells, stronger effect = higher value;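 also: tested at 1 µM final; 0% = mean of DMSO vehicle wells on each plate; positive means more glutamate uptake than control and negative means less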
# [25] = GFP-Q80 aggregate reduction, neuronal-like cells, cell-based, NGF-treated PC12, GFPQ80 (AID 1614); settings: PC12 NGF-treated GFP-polyQ80 inclusion reduction;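 also: lower means fewer inclusions and 0 means no inclusions at all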
# [26] = 75Q-TubH aggregate inhibition, S. cerevisiae, yeast (AID 1616); settings: S. cerevisiae 75Q-TubH polyglutamine aggregation suppression; stronger effect = higher value
# [27] = modulation of C. elegans fzo-1 (AID 1259413);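 also: fzo-1 mutant C. elegans worms in liquid wells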; settings: C. elegans fzo-1 modulator screen, mean read-out; stronger effect = higher value
# [28] = EMT-state selective cytotoxicity in co-culture – imaging, PC-3E GFP, TEM4-18 mCherry, primary screen (AID 1345086;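 active = compounds killing one labelled cell type while sparing the other, by normalised counts and ratio limits, not self-fluorescent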;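 also: cells exposed to compound for 72 h before imaging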;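 as to red/green cell ratio (normalised): normalised mesenchymal count divided by normalised epithelial count so high means epithelial killing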); settings: PC-3E GFP / TEM4-18 mCherry co-culture, imaging cell counts, at 1 µM
# [29] = target: NAD(+) hydrolase SARM1 (Homo sapiens) (UniProt Q6SZW1); assay: blocking NAD cleavage by SARM1 SAM-TIR – cell lysate, NAD-Glo luminescence (AID 1508614;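 active = compound whose remaining NAD level is above about 45 nM, limit read from the data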;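 also: higher remaining NAD means stronger inhibition of SARM1 NADase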); settings: SAM-TIR HEK293T lysate NADase, at 1 µM, stronger effect = higher value
# [30] = target: Mitogen-activated protein kinase 7 (Homo sapiens) (UniProt Q13164); assay: Gal4-ERK5 driven luciferase induction – cell-based, HTS, primary screen (AID 1508626;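 active = luciferase signal above three times the same-plate solvent-only control wells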;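 also: luciferase driven by Gal4-ERK5 fusion binding five Gal4 sites before minimal TATA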); settings: HeLa Gal4-ERK5 transactivation, 18 h, at 5 µM, stronger effect = higher value
# [31] = galactose survival enhancers in mitochondrial complex I cybrids – cell-based, galactose medium, ATP luminescence, primary screen (AID 1645843;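 active = z-score of at least 1.8 in each of two replicates, scored against plate mean and spread of sample wells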;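 also: positive z means more ATP and so rescue of galactose-driven cybrid death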); settings: complex I mutant cybrid cells, 72 h, stronger effect = higher value
# [32] = stronger effect = lower value, cell number ratio, induced over uninduced
# [33] = measured here: relative caspase fold change +Dox/-Dox
# [34] = measured here: total cells with miR-34 induction, stronger effect = lower value
# [35] = measured here: total cells without miR-34 induction
# [36] = MELAS cybrid survival, CellTiter-Glo 48 h, stronger effect = higher value
# [37] = Rieske KO mouse fibroblast survival, CellTiter-Glo 72 h
# Plasmodium falciparum protein kinase 6 (PK6, PF3D7_1337100), sequence (Q8IDW1 1-305): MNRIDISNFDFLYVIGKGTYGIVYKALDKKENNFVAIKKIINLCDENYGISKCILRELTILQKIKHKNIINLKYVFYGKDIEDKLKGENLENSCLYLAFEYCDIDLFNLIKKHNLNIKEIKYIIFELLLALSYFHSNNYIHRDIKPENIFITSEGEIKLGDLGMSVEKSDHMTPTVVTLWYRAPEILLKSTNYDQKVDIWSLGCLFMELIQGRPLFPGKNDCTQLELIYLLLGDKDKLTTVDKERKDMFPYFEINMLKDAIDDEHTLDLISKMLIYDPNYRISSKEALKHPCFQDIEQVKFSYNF
# Calcium-dependent protein kinase 1 (Plasmodium falciparum (isolate 3D7)), sequence (P62344 whole entry, looked up): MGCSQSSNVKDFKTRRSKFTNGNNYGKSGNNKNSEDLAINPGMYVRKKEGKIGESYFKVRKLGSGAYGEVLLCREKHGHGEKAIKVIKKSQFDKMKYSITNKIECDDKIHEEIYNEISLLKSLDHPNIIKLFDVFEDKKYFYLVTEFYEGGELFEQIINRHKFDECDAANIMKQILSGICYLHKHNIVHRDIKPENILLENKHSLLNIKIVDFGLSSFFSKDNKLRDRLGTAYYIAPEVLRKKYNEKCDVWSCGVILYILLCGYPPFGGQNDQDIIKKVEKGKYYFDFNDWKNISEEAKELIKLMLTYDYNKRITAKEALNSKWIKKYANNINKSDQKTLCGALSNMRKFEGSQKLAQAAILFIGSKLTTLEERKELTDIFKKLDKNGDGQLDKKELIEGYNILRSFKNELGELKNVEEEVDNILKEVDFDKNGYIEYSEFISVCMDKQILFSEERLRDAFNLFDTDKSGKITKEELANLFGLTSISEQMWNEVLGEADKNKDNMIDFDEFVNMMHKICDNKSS
# Calcium-dependent protein kinase 4 (Plasmodium falciparum (isolate 3D7)), sequence (Q8IBS5 whole entry, looked up): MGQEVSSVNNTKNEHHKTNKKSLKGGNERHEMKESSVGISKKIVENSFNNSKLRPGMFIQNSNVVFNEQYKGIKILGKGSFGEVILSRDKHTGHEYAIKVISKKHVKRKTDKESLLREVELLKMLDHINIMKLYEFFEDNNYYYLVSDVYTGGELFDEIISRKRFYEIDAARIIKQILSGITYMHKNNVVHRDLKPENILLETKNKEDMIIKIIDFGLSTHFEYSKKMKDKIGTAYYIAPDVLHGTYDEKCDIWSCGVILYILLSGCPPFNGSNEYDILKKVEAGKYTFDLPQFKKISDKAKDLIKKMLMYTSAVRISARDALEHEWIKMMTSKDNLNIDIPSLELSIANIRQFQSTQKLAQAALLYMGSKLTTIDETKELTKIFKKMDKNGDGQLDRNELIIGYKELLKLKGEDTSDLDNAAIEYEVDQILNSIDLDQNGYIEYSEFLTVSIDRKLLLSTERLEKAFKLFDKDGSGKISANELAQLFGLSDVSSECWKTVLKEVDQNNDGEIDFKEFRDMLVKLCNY
# Protein kinase 7 (PK7), Plasmodium falciparum 3D7 (PF3D7_0213400), sequence (Q7YTF7 1-343): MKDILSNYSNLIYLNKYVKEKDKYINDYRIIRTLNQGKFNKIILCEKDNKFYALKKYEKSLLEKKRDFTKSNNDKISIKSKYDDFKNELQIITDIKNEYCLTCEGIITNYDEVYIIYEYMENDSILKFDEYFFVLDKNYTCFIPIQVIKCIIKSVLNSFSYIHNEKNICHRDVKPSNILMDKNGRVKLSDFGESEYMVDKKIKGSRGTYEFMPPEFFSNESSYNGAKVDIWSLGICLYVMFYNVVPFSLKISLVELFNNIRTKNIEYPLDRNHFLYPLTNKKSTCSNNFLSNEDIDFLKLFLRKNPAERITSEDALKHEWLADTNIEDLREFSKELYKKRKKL
# L-lactate dehydrogenase (Plasmodium falciparum (isolate CDC / Honduras)), sequence (Q27743 whole entry, looked up): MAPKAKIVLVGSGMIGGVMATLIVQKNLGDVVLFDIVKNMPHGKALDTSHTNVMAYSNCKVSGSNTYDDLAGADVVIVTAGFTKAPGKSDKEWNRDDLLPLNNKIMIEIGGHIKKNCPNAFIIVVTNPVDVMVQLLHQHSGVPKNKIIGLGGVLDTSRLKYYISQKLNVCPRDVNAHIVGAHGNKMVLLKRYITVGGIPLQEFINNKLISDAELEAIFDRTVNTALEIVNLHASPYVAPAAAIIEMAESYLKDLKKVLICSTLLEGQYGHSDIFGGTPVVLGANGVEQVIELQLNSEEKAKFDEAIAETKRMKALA
# Mitogen-activated protein kinase 7 (Homo sapiens), sequence (Q13164 whole entry, looked up, the tested form may be a part): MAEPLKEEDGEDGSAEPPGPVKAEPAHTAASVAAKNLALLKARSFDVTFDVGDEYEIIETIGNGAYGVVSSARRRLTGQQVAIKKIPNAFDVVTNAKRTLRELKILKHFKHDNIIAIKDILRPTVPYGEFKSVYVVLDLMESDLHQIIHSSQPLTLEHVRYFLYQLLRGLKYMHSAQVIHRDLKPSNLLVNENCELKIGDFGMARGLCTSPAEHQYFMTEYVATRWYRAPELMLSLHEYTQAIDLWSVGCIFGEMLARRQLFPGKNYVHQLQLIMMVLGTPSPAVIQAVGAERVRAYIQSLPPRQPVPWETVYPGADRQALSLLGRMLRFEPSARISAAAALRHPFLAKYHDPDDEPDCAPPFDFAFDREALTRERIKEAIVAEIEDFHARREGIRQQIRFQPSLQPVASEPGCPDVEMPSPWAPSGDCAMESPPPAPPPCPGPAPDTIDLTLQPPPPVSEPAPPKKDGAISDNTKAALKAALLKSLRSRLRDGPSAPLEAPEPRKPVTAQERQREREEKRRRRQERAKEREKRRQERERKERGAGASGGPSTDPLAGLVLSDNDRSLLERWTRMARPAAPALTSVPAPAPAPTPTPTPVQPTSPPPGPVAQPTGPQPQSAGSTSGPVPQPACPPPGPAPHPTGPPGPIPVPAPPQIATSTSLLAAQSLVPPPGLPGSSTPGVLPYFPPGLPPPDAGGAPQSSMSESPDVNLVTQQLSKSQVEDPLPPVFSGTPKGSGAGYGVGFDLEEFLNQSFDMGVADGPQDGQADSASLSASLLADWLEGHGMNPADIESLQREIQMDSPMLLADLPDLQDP
# NAD(+) hydrolase SARM1 (Homo sapiens), sequence (Q6SZW1 whole entry, looked up, the tested form may be a part): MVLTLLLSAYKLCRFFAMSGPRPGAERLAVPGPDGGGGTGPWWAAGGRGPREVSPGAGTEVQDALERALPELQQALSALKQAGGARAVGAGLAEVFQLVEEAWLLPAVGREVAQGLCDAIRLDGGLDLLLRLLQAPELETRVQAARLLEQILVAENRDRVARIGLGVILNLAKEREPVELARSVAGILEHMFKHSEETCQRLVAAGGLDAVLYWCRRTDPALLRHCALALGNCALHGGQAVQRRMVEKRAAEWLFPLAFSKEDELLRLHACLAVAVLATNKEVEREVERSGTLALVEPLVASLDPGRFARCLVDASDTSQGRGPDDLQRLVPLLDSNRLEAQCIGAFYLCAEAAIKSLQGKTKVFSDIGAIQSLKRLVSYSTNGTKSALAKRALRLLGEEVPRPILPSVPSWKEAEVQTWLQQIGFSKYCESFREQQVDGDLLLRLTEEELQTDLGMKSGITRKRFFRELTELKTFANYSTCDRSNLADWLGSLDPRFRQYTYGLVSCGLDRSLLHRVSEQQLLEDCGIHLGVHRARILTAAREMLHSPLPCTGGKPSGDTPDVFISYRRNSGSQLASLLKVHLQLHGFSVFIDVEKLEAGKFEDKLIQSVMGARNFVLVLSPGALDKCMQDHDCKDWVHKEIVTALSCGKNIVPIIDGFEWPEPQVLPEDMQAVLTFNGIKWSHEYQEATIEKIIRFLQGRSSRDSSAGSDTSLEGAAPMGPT
smiles,measurement,setting,value
CCS(=O)(=O)Nc1ccc2[nH]c(O)c(C(=Nc3ccc(CN4CCCCC4)cc3)c3ccccc3)c2c1,growth inhibition,[1],74% (active)
same,inhibition,[2],53% (active)
same,inhibition,[3],6% (inactive)
same,growth inhibition,[4],87% (active)
same,outcome,[5],inactive
same,outcome,[6],inactive
same,outcome,[7],inactive
same,outcome,[8],inactive
same,AC50,[9],263 nM (active)
same,AC50,[10],662 nM (active)
same,AC50,[11],5900 nM (active)
same,AC50,[12],5900 nM (active)
same,AC50,[13],263 nM (active)
same,AC50,[14],83.3 nM (active)
same,AC50,[15],742 nM (active)
same,IC50,[16],468 nM (active)
same,fold change,[17]; [32],1 (inactive)
same,fold change,[17]; [33],0.435
same,cell count,[17]; [34],720
same,cell count,[17]; [35],718
same,z-score,[18]; [36],0.158 (inactive)
same,z-score,[18]; [37],-2.81
COc1ccc(NC(=O)c2cc(-c3ccc(NC(C)=O)cc3)cnc2N)cc1,growth inhibition,[1],5% (inactive)
same,inhibition,[2],10% (inactive)
same,inhibition,[3],4% (inactive)
same,growth inhibition,[4],98% (active)
same,outcome,[5],inactive
same,outcome,[6],inactive
same,outcome,[7],inactive
same,outcome,[8],inactive
C=C[C@H]1CN2CC[C@H]1C[C@@H]2[C@@H](O)c1ccnc2ccc(OC)cc12,inhibition,[19],12.3%
same,score,[20],1.3
same,rescue above control,[21],-0.47
same,cytochrome c release ratio,[22],1.12
same,inhibition of aggregation,[23],54.5%
same,glutamate uptake change,[24],12.1%
same,inclusion score,[25],2
same,aggregation suppression score,[26],1.24
same,growth inhibition,[1],95% (active)
same,inhibition,[2],-11% (inactive)
same,inhibition,[3],-3% (inactive)
same,growth inhibition,[4],98% (active)
same,outcome,[5],inactive
same,outcome,[6],inactive
same,outcome,[7],inactive
same,outcome,[8],inactive
same,mean signal,[27],302 (active)
same,red/green cell ratio (normalised),"[28]; actives lie on both sides, counts scaled to control wells, 1 = unselective",1.14 (inactive)
same,normalised cell number,[28]; measured here: epithelial PC-3E GFP cell survival,1.07
same,normalised cell number,[28]; measured here: mesenchymal TEM4-18 mCherry cell survival,1.22
same,fold change,[17]; [32],0.965 (inactive) and 0.96 (inactive) and 0.929 (inactive)
same,fold change,[17]; [33],1.07 and 0.67 and 3.94
same,cell count,[17]; [34],9710 and 7980 and 11400
same,cell count,[17]; [35],10100 and 8310 and 12200
same,z-score,[18]; [36],0.598 (inactive)
same,z-score,[18]; [37],0.401
same,remaining NAD,[29],10 nM (inactive)
same,luciferase signal,[30],84 AU (inactive)
same,z-score,[31],0.055 (inactive)
